According to PubChem BioAssay AID1159580 (chemical genetic matrix, 2015):
The whole screen tested about 5,500 compounds, of which about 2,000 (36%) were called active. Not shown: some 18% with an inconclusive outcome. Rule as the data show it: active = normalized growth mostly below about 0.91 (no sharp cut-off); inconclusive = no clear call, values can overlap the other calls; inactive = mostly above about 0.92. The list shows a part of the results.

Assay: chemical genetic growth profiling, strain panel (AID 1159580);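 also: tested at 20 µM; growth read once vehicle control cultures reached saturation at 30 °C; 1 = growth at the plate median or of vehicle wells; lower values mean less growth of the strain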
Conditions: growth OD

Measured: normalized growth

O=C(O)/C=C/c1ccc(O)c(O)c1
inactive: S. cerevisiae deletion strains, locus YJR043C, strain POL32, hits give low values 1.01 | S. cerevisiae deletion strains, locus YJR066W, strain TOR1, hits give low values 0.95 | S. cerevisiae deletion strains, locus YKL009W, strain mrt4, hits give low values 1.05 | S. cerevisiae deletion strains, locus YKL068W, hits give low values 1.01 | S. cerevisiae deletion strains, locus YKL085W, strain MDH1 (second series), hits give low values 1.02 | S. cerevisiae deletion strains, locus YKL085W, strain MDH1, hits give low values 1.02 | S. cerevisiae deletion strains, locus YKL160W, strain elf1, hits give low values 1 | S. cerevisiae deletion strains, locus YKL190W, strain CNB1, hits give low values 1.01 | S. cerevisiae deletion strains, locus YKR001C, strain vps1, hits give low values 1 | S. cerevisiae deletion strains, locus YKR026C, strain gcn3, hits give low values 1 | S. cerevisiae deletion strains, locus YKR091W, strain srl3, hits give low values 1 | S. cerevisiae deletion strains, locus YLL001W, strain dnm1, hits give low values 0.992 | S. cerevisiae deletion strains, locus YLL026W, hits give low values 0.992 | S. cerevisiae deletion strains, locus YLL041C, strain sdh2, hits give low values 1 | S. cerevisiae deletion strains, locus YLR027C, strain aat2, hits give low values 0.989 | S. cerevisiae deletion strains, locus YLR039C, strain RIC1, hits give low values 1.01 | S. cerevisiae deletion strains, locus YLR058C, strain SHM2, hits give low values 1.01 | S. cerevisiae deletion strains, locus YLR102C, strain apc9, hits give low values 1.01 | S. cerevisiae deletion strains, locus YLR113W, strain HOG1, hits give low values 0.985 | S. cerevisiae deletion strains, locus YLR221C, strain rsa3, hits give low values 1 | S. cerevisiae deletion strains, locus YLR258W, strain gsy2, hits give low values 0.999 | S. cerevisiae deletion strains, locus YLR262C, strain YPT6 (second series), hits give low values 0.993 | S. cerevisiae deletion strains, locus YLR262C, strain YPT6, hits give low values 0.998 | S. cerevisiae deletion strains, locus YLR268W, strain sec22, hits give low values 1.03 | S. cerevisiae deletion strains, locus YLR320W, strain mms22, hits give low values 1.02 | S. cerevisiae deletion strains, locus YLR330W, strain CHS5, hits give low values 1.02 | S. cerevisiae deletion strains, locus YLR342W, strain FKS1 (second series), hits give low values 1.07 | S. cerevisiae deletion strains, locus YLR342W, strain FKS1, hits give low values 1.01 | S. cerevisiae deletion strains, locus YLR357W, strain rsc2, hits give low values 1.01 | S. cerevisiae deletion strains, locus YLR370C, strain arc18, hits give low values 1 | S. cerevisiae deletion strains, locus YLR371W, strain rom2, hits give low values 1.01 | S. cerevisiae deletion strains, locus YLR384C, strain iki3, hits give low values 0.999 | S. cerevisiae deletion strains, locus YLR418C, strain cdc73, hits give low values 1.05 | S. cerevisiae deletion strains, locus YML016C, strain PPZ1, hits give low values 1.01 | S. cerevisiae deletion strains, locus YML032C, strain rad52, hits give low values 0.998 | S. cerevisiae deletion strains, locus YML120C, strain ndi1, hits give low values 1.01 | S. cerevisiae deletion strains, locus YML124C, strain tub3, hits give low values 1 | S. cerevisiae deletion strains, locus YMR058W, strain fet3, hits give low values 1.01 | S. cerevisiae deletion strains, locus YMR078C, strain ctf18, hits give low values 1.01 | S. cerevisiae deletion strains, locus YMR125W, strain sto1, hits give low values 1 | S. cerevisiae deletion strains, locus YMR129W, hits give low values 1 | S. cerevisiae deletion strains, locus YMR205C, strain PFK2, hits give low values 0.999 | S. cerevisiae deletion strains, locus YMR223W, strain ubp8, hits give low values 0.997 | S. cerevisiae deletion strains, locus YMR231W, strain pep5, hits give low values 0.98 | S. cerevisiae deletion strains, locus YMR307W, strain GAS1, hits give low values 1.04 | S. cerevisiae deletion strains, locus YNL067W, strain RPL9B, hits give low values 0.994 | S. cerevisiae deletion strains, locus YNL071W, strain lat1, hits give low values 1.01 | S. cerevisiae deletion strains, locus YNL153C, strain GIM3, hits give low values 0.999 | S. cerevisiae deletion strains, locus YNL175C, strain NOP13, hits give low values 1 | S. cerevisiae deletion strains, locus YNL183C, strain NPR1, hits give low values 0.971 | S. cerevisiae deletion strains, locus YNL197C, strain WHI3, hits give low values 1.01 | S. cerevisiae deletion strains, locus YNL209W, strain ssb2, hits give low values 0.998 | S. cerevisiae deletion strains, locus YNL224C, strain SQS1, hits give low values 0.997 | S. cerevisiae deletion strains, locus YNL233W, strain BNI4, hits give low values 1 | S. cerevisiae deletion strains, locus YNL248C, strain rpa49, hits give low values 1 | S. cerevisiae deletion strains, locus YNL250W, strain rad50, hits give low values 1 | S. cerevisiae deletion strains, locus YNL271C, strain bni1, hits give low values 0.998 | S. cerevisiae deletion strains, locus YNL298W, strain CLA4, hits give low values 0.98 | S. cerevisiae deletion strains, locus YNL307C, strain MCK1, hits give low values 1.01 | S. cerevisiae deletion strains, locus YNL322C, strain KRE1 (second series), hits give low values 0.998 | S. cerevisiae deletion strains, locus YNL322C, strain KRE1, hits give low values 1.02 | S. cerevisiae deletion strains, locus YNR049C, strain mso1, hits give low values 1.01 | S. cerevisiae deletion strains, locus YNR052C, strain pop2, hits give low values 0.993 | S. cerevisiae deletion strains, locus YOL012C, strain htz1 0.725 | S. cerevisiae deletion strains, locus YOL147C, strain pex11, hits give low values 1.01 | S. cerevisiae deletion strains, locus YOR001W, strain rrp6, hits give low values 1.02 | S. cerevisiae deletion strains, locus YOR061W, strain CKA2, hits give low values 1.02 | S. cerevisiae deletion strains, locus YOR069W, strain VPS5, hits give low values 1.01 | S. cerevisiae deletion strains, locus YOR070C, strain gyp1, hits give low values 0.972 | S. cerevisiae deletion strains, locus YOR080W, strain dia2, hits give low values 1 | S. cerevisiae deletion strains, locus YOR083W, strain WHI5 (second series), hits give low values 1.01 | S. cerevisiae deletion strains, locus YOR083W, strain WHI5, hits give low values 1 | S. cerevisiae deletion strains, locus YOR106W, strain vam3, hits give low values 1.04 | S. cerevisiae deletion strains, locus YOR136W, strain idh2, hits give low values 1.02 | S. cerevisiae deletion strains, locus YOR144C, strain elg1, hits give low values 1.01 | S. cerevisiae deletion strains, locus YOR184W, strain ser1, hits give low values 1 | S. cerevisiae deletion strains, locus YOR231W, strain MKK1, hits give low values 1.03 | S. cerevisiae deletion strains, locus YOR265W, strain rbl2, hits give low values 0.988 | S. cerevisiae deletion strains, locus YOR270C, strain vph1, hits give low values 1 | S. cerevisiae deletion strains, locus YOR290C, strain snf2, hits give low values 1.01 | S. cerevisiae deletion strains, locus YOR316C, strain cot1, hits give low values 1 | S. cerevisiae deletion strains, locus YPL051W, strain arl3, hits give low values 0.994 | S. cerevisiae deletion strains, locus YPL055C, strain LGE1, hits give low values 1.01 | S. cerevisiae deletion strains, locus YPL078C, strain atp4, hits give low values 1 | S. cerevisiae deletion strains, locus YPL106C, strain sse1, hits give low values 0.992 | S. cerevisiae deletion strains, locus YPL240C, strain hsp82, hits give low values 1 | S. cerevisiae deletion strains, locus YPL256C, strain CLN2, hits give low values 0.985 | S. cerevisiae deletion strains, locus YPR119W, strain clb2, hits give low values 1.01 | S. cerevisiae deletion strains, locus YPR141C, strain kar3, hits give low values 1.04 | S. cerevisiae deletion strains, locus YPR163C, strain tif3, hits give low values 1 | S. cerevisiae deletion strains, locus YPR167C, strain met16, hits give low values 1.02 | S. cerevisiae deletion strains, strain wtn01, hits give low values 1.04 | S. cerevisiae strains, strain wild type, hits give low values 1.01
